# PLAP activator – activators of human placental alkaline phosphatase; purified PLAP enzyme, luminescent substrate read-out; stronger effect = higher value; activation fold at 20 µM; hit rate 1.2% among 96,000; AID 696; in the data active means activation fold above about 2
# Target sequence (P05187 whole entry, looked up): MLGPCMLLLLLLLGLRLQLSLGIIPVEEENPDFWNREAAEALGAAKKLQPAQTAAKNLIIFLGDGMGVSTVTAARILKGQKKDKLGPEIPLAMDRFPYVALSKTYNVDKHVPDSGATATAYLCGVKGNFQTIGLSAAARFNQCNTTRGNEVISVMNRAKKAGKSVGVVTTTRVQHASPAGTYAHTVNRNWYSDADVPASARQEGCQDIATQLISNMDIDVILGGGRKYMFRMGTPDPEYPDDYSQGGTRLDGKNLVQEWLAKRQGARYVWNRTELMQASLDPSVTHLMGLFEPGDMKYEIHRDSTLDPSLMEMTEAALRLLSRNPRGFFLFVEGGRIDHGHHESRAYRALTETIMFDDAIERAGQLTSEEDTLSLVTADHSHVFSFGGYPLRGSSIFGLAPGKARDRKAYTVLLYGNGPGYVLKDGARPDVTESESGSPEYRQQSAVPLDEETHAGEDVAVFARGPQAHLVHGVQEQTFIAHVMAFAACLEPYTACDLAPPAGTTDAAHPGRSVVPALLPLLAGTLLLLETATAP
# M1 antag – antagonists of rat M1 muscarinic receptor. P08482. hit rate 3.4% among 64,000. B-score at 10 µM. CHO-M1 cells, Fluo-4 calcium, ACh EC80 antagonist mode; stronger effect = lower value;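 active means calcium fluorescence response, raw or row-and-column corrected B-score, differing from the plate sample mean either way at a set confidence level, mostly lower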
# Cav32 inh – blocks human Cav3.2 T-type calcium channel. O95180. Cav3.2-expressing cells, Fluo-4 calcium fluorescence FDSS; stronger effect = lower value. B-score at 10 µM. hit rate 4% among 100,000;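 active means single-dose well whose peak fluorescence ratio is a statistical outlier from its plate by either plate-standardised score or position-corrected B-score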
# M1 ag – M1 muscarinic receptor agonism | B-score at 10 µM | hit rate 3% among 64,000 | CHO-M1 cells, Fluo-4 calcium fluorescence, agonist mode; stronger effect = higher value;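 active means fluorescence rise, raw or as B-score row- and column-corrected plate score, outside the 99.7% band of its plate's samples, either direction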
# Her2 expr inh – Her2 kinase expression inhibition; P04626; HER2 level % of control, % at 10 µM; AID 645; hit rate 0.69% among 65,000; SKBR-3 HER2 protein level, AlphaScreen, 18-24 h; stronger effect = lower value;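 active means HER2 level under 5% of the carrier-only control; inconclusive means no clear call, values can overlap the other calls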
# M1 ag confirm – confirmation of rat M1 muscarinic receptor agonists; shares compounds with M1 ag; CHO-M1 cells, Fluo-4 calcium fluorescence, agonist mode; actives lie on both sides; fluorescence change (max-min) at 10 µM; hit rate 19% among 1,700;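 active means fluorescence change differs from the solvent-only DMSO control mean at a set confidence level in both duplicate runs; inconclusive means differs from solvent-only control mean in just one of two runs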;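 further: an EC20 dose of acetylcholine follows compound addition during the same imaging run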
# M4 agonist ctr – activates rat M4 receptor in counter-screen for M1 agonists; CHO M4/Gqi5 cells, Fluo-4 calcium fluorescence, agonist mode; actives lie on both sides; hit rate 9% among 1,700; shares compounds with M1 ag; fluorescence change (max-min) at 10 µM; AID 1741;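 active means fluorescence change differing from the plate's solvent-only control wells at 99.7% confidence in both duplicates, whether higher or lower; inconclusive means differs from solvent controls in only one of two duplicates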
# A number is an active result; 0 = inactive; ? = inconclusive; - = no result shown. A selection: hits, their analogues and other compounds. The true share with any hit is near 7.9%.
SMILES,PLAP activator,M1 antag,Cav32 inh,M1 ag,Her2 expr inh,M1 ag confirm,M4 agonist ctr
O=C1CN(C(=O)COC(=O)c2ccccc2NC(=O)c2ccco2)c2ccccc2N1,0,0,0,3.58,0,?,?
COc1cc(-c2nc3cnccn3c2Nc2ccccc2)ccc1O,0,0,0,5.5,0,0,0
CCCCN(C)S(=O)(=O)c1ccc(C(=O)Nc2nnc(CSC)o2)cc1,0,0,0,0,0,-,-
CC1CN(S(=O)(=O)c2ccc(NC(=O)c3ccco3)cc2)CC(C)O1 (centres undefined),0,0,0,12,0,0,0
CCN(CC)C(=O)N1CCC(NC(=O)c2ccccc2)CC1,0,0,0,0,0,-,-
N#CC1=C(c2ccccc2)N=P(N2CCOCC2)(N2CCOCC2)N=C1N1CCOCC1,-,0,-,0,-,-,-
COc1ccc(S(=O)(=O)NCCc2c(C)nn(C)c2Oc2ccccc2)cc1,0,-,0,-,-,-,-
COc1ccc(CCn2c(=N)c(C(=O)NCc3ccco3)cc3c(=O)n4ccccc4nc32)cc1OC,-,0,-,0,0,-,-
Cc1onc(-c2ccccc2)c1C(=O)N1CCc2ccccc21,0,0,0,0,0,-,-
CC1(C)Cc2ccccc2C2CC(O)C(=O)N21 (centres undefined),0,0,0,0,0,-,-
O=c1c(C(c2ccccc2)c2c(O)sc3ccccc3c2=O)c(O)sc2ccccc12,0,-,-,-,-,-,-
COCCOC(=O)C1=C(C)NC(=O)NC1c1ccc(OC(=O)c2ccco2)c(OC)c1 (centres undefined),0,0,0,6.8,0,0,0
CCn1c(=O)cc(SCC(=O)N2CCN(c3ccccn3)CC2)c2ccccc21,0,0,-,5.9,0,-29,0
CNc1nc(OCC(F)(F)F)nc(N2CCOCC2)n1,0,-,0,-,-,-,-
CCCOc1ccc(/C(O)=C2\C(=O)C(=O)N(CCCN(C)C)C23C(=O)N(C)c2ccccc23)cc1 (centres undefined),0,0,-,0,0,-,-
CN1CC=C2C(C#N)=C(N)C(C#N)(C#N)C(CCc3ccccc3)C2C1 (centres undefined),0,0,0,18.3,0,90.7,0
Brc1ccccc1OCCCCCN1CCCC1,0,-,0,-,-,-,-
COc1ccc(C2CC(c3ccccc3)n3nc(NC(=O)c4cccs4)nc3N2)cc1 (centres undefined),0,0,-,0,0,-,-
O=C(COc1cccc(Cl)c1)Nc1nc(-c2ccc(S(=O)(=O)N3CCOCC3)cc2)cs1,-,-,0,-,-,-,-
COc1ccccc1NC(=O)CN1CCC(n2c(C)nc3cc(F)ccc32)CC1,0,0,0,-2.6,0,?,0
CCCSc1nc(C)cc(C)c1C(N)=O,0,-,0,-,-,-,-
O=C(Nc1cccc(S(=O)(=O)c2cccc(NC(=O)C3CC3)c2)c1)C1CC1,0,0,0,2.8,0,0,0
C=CCn1c2ccccc2c2nnc(SCCCn3c(=O)[nH]c4ccccc43)nc21,0,-6.62,0,5.32,0,0,0
O=C(CSc1nnnn1-c1ccc(Cl)cc1)NC(=O)Nc1ccc2c(c1)OCCO2,-,0,0,0,0,-,-
COc1ccc(Cl)cc1NC(=O)CSc1nncn1-c1cccnc1,0,0,0,0,0,-,-
SMILES,PLAP activator,M1 antag,Cav32 inh,M1 ag,Her2 expr inh,M1 ag confirm,M4 agonist ctr
COc1ccc(NC(=O)COc2ccccc2C#N)c(S(=O)(=O)N2CCCCC2)c1,0,0,0,4.41,0,0,0
CCC(CC)NC(=O)c1cc2c(C)nn(Cc3ccccc3Cl)c2s1,0,-,0,-,-,-,-
CCCCOc1ccc(C(=O)Nc2ccncc2)cc1,0,-3.7,0,11,0,0,?
O=C(NCC(=O)N(CCc1ccccc1)C(C(=O)NC1CCCCC1)c1ccncc1)c1ccco1 (centres undefined),0,0,0,0,0,-,-
CC(C)C(=O)Nc1nnc(CCN2CCCCC2)s1,0,-,0,-,-,-,-
CCc1nnc(NC(=O)c2c(O)c3cccc4c3n(c2=O)CC4)s1,0,0,-,0,0,-,-
COc1ccc(-c2cc(C(F)(F)F)n3ncc(C(=O)NCC4CCCO4)c3n2)cc1OC (centres undefined),0,0,0,41,0,?,0
COc1cc(C(=O)OCn2nnc3ccccc3c2=O)cc(OC)c1OC,0,0,0,0,0,-,-
CCOC(=O)SC1=N/C(=C\c2ccc(N(C)C)cc2)C(=O)S1,0,0,-,10,0,?,?
Cc1ccc(-c2nnn(CC(=O)N(CC3CCCO3)C(C(=O)NC3CCCCC3)c3ccc(F)cc3)n2)o1 (centres undefined),0,-,0,-,-,-,-
CN(C)c1ccc(N=Cc2nc(-c3ccccc3)oc2O)cc1,0,0,-,21,0,147,0
CC1CCN(c2cc(N3CCOCC3)c(F)cc2[N+](=O)[O-])CC1,0,-,0,-,-,-,-
Cn1cccc1Cc1nnc(SCC(=O)NCc2ccccc2)n1-c1ccc(F)cc1,0,0,0,0,0,-,-
COc1ccc(-c2cc(C(F)(F)F)nc(SCCC(=O)N3CCOCC3)n2)cc1,0,0,0,0,0,-,-
CC(=O)c1n[nH]nc1NC(=O)c1ccccc1,0,0,0,2.8,0,?,0
COc1ccc2[nH]c(=O)c(CN(Cc3cccnc3)C(=O)Nc3ccccc3)cc2c1,0,0,0,3.51,0,-27.9,?
CCOc1ccc2nc3c(cc2c1)CN(CCCO)C(=NCCOC)S3,0,0,0,0,0,-,-
CCc1ccc(-c2cn3nc(C)c(C)nc3n2)cc1,-,0,0,7.26,0,88.7,0
c1ccc(-c2nc(NC3CC3)nc(-n3ccnc3)n2)cc1,0,0,0,0,0,-,-
CN1CC=C2C(C#N)=C(N)C(C#N)(C#N)[C@H](c3cccs3)[C@H]2C1,-,-,0,-,-,-,-
Cn1c(=O)c2c(nc(CN3CCC(C(N)=O)CC3)n2Cc2c(F)cccc2Cl)n(C)c1=O,0,0,0,0,0,-,-
Nc1nc(-c2ccc3ccccc3c2)c(C2(O)C(=O)Nc3c(Br)cc(F)cc32)s1 (centres undefined),0,-,0,-,-,-,-
CCOCCCn1cnc2c(c1=O)c1nc3ccccc3nc1n2-c1ccccc1,0,0,0,3.9,0,?,0
COc1cc(CN2CCN(S(=O)(=O)c3ccc(NC(C)=O)cc3)CC2)cc(OC)c1O,0,0,0,0,0,-,-
CN(Cc1cccs1)c1ncnc2sccc12,0,0,0,2.63,0,0,-87
Cc1nn(C(=O)c2ccccc2)c2c1C(=O)CC(C)(C)C2,0,0,0,9.7,0,0,?
Cc1ccc2c(c1)nnn2C1CCN(CC(=O)Nc2ccccc2N2CCOCC2)CC1,0,0,0,2.9,0,0,0
COc1cccc(C2C3CN(C)CC=C3C(C#N)=C(N)C2(C#N)C#N)c1OC (centres undefined),0,0,-,87,0,651,605
COc1ccc(OC)c(C2C3=C(CCCC3=O)Nc3nc4ccccc4n32)c1 (centres undefined),-,0,-,0,0,-,-
O=C1CC(C2CCCO2)C(=O)N1Cc1ccccc1 (centres undefined),0,0,-,0,0,-,-

# Assay outcomes from PubChem BioAssay.
